Compound activity (PubChem)
G9a block: G9a (human) methyltransferase inhibition | Q96KQ7 | G9a H3K9 monomethylation, AlphaScreen, 2 h | Potency, µM (titrated, usually from 102 µM), for inactives: at the highest dose activity, negative = inhibition, hits mostly inhibitors | 350,000 tested, 8.8% active; further: on the % scale 0 is the no-effect control and ±100 the full control effect; nearly all actives have a fitted effect of over 75% in size
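G9a (20 nM) was preincubated 15 min with compound, then reacted 2 h at room temperature with 500 nM biotin-H3K9 peptide and 20 µM SAM. Monomethyl-H3K9 detected by AlphaScreen using anti-H3K9me1 antibody.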
JMJD2A Tudor inh: blocks the human JMJD2A Tudor domain. AID 504339. AlphaScreen JMJD2A-Tudor / H3K4me3 peptide binding. 390,000 tested, 4.4% active. O75164. Potency, µM (highest dose often 114 µM), for inactives: top-dose activity change, negative = inhibition, hits mostly inhibitors; further: on the % scale 0 is the no-effect control and ±100 the full control effect; nearly all actives have a fitted effect of over 50% in size
L3MBTL1 inh: inhibitors of human L3MBTL1; Potency, µM (series often up to 57.1 µM), for the others: at the highest dose activity, negative = inhibition, actives largely listed as inhibitors; AlphaScreen L3MBTL1–H3K9me1 peptide binding; 230,000 tested, 0.66% active; Q9Y468; AID 485360; further: on the % scale 0 is the no-effect control and ±100 the full control effect; nearly all actives have a fitted effect of over 60% in size
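AlphaScreen proximity signal between nickel-chelate acceptor and streptavidin donor beads (final 10 ug/mL) reports binding of 50 nM L3MBTL1 to 75 nM biotin-H3 K9me1 peptide; complex incubated with compounds 30 min at room temperature; cefsulodin titration as control.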
Sfp inh: blocks B. subtilis Sfp PPTase activity; Q9F4F7; Biochemical Sfp PPTase activity, qHTS; Potency, µM, for the others: largest response in the series, negative = inhibition, hits mostly inhibitors; 310,000 tested, 3.5% active;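 further: the enzyme is Sfp with the accession as filed and its product quenches rhodamine fluorescence; 0% = enzyme reaction without inhibitor and -100% = no enzyme wells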
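Compounds were incubated with enzyme (final 15 nM) for 15 min at room temperature before substrate addition started the reaction. Fluorescence at 525 nm excitation, 598 nm emission was recorded immediately and after 30 minutes.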
BAZ2B block: BAZ2B (human) inhibition. AlphaScreen BAZ2B-H3K14Ac peptide displacement. Potency, µM (highest dose often 114 µM), inactives show at the top dose activity change, negative = inhibition, usual class: inhibitors. 360,000 tested, 4.4% active. Q9UIF8. AID 504333; further: on the % scale 0 is the no-effect control and ±100 the full control effect; nearly all actives have a fitted effect of over 60% in size
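Compounds, titrated to a top concentration of 110 uM, were incubated 30 min at room temperature with preformed BAZ2B/acetyl-K14 H3 peptide complex (50 nM each). Proximity signal was measured by AlphaScreen after 20 min with beads.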
HP1b binding inh: blocks HP1-beta chromodomain binding to methylated histone tails. Potency, µM (titrated, usually from 114 µM), for the others: at the highest dose activity change, negative = inhibition, most hits filed as inhibitors. P83916. AlphaScreen HP1-beta / biotin-H3K9me3 peptide binding. 390,000 tested, 0.56% active. AID 540317; further: nearly all actives have a fitted effect of over 70% in size
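Compound inhibition of the preformed complex between 50 nM HP1-beta and 50 nM biotinylated H3K9me3 peptide was read by AlphaScreen. Buffer was PBS pH 7.4 with 0.01% Tween-20. Incubations ran 30 min at room temperature, with 10 ug/mL donor/acceptor beads.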
Active calls of the source: *; [ ] = another dose, or the depositor's remark. Rows were chosen to be rich in hits. Some 12% of all compounds tested hit in one or more screens of this group. The call rests on the fitted dose curve; in most records, active means well fitted curve in the direction sought with a large enough effect; inconclusive means small, poorly fitted or top-dose-only effect, or another doubt; inactive means no such curve, though single readings can be large; an effect the other way counts as inactive or inconclusive. Potency means the concentration at half of the fitted maximal effect.

For Nc1ccc(N2CCN(C(=O)c3cccs3)CC2)cc1 the results were G9a block 1.4µM*, JMJD2A Tudor inh -7%, Sfp inh -15%, BAZ2B block inconclusive and HP1b binding inh -14%.
Screening Cc1cc(C)n2ncc(C(=O)Nc3ccc4c(c3)CCC4)c2n1 returned JMJD2A Tudor inh -9%.
CC1=C(C(=O)Nc2ccc(C)cc2C)C(c2ccccc2[N+](=O)[O-])n2ncc(C(=O)Nc3ccccc3)c2N1 (stereo not given) was read as G9a block 7.1µM*, JMJD2A Tudor inh inconclusive, BAZ2B block -13%[57.1 µM] and HP1b binding inh -5%.
`CCC1=NN2C(=N)/C(=C/c3ccc(OS(=O)(=O)c4ccc(C)cc4)c(OC)c3)C(=O)N=C2S1` gave G9a block -6%, JMJD2A Tudor inh -30%, Sfp inh -5%, BAZ2B block -2% and HP1b binding inh -17%.
`COc1ccc(-n2ccn(Cc3ccc(C)cc3)c(=O)c2=O)cc1OC` gave G9a block -45%[59 µM], JMJD2A Tudor inh -10%, BAZ2B block -13% and HP1b binding inh -3%.
Screening C#CCSc1nnc(CSc2nc3ccccc3s2)n1-c1ccccc1 returned G9a block inconclusive, JMJD2A Tudor inh -20%, Sfp inh -12%, BAZ2B block -7% and HP1b binding inh 41%.
For CCN(CC)Cc1c(NC(=O)c2ccc(OC)cc2)sc2c1CCCC2 the results were G9a block -8%[59 µM], JMJD2A Tudor inh -17%, BAZ2B block -5% and HP1b binding inh 5%.
`Cc1ccc(CCNC(=O)CCCn2c(=O)c3ccccc3n(Cc3ccccc3C)c2=O)cc1` gave G9a block 4%[59 µM], JMJD2A Tudor inh 1%, BAZ2B block -6% and HP1b binding inh 43%.
Screening CN1CCN(c2ccc(NC(=S)NC(=O)c3cccc4ccccc34)cc2)CC1 returned G9a block 22µM*, JMJD2A Tudor inh inconclusive, Sfp inh -25%, BAZ2B block 35µM* and HP1b binding inh inconclusive.
CCOc1ccc2[nH]c(=O)c(CN(Cc3ccco3)C(CC)c3nnnn3Cc3ccccc3)cc2c1 (stereo not given) was read as G9a block 35µM*, JMJD2A Tudor inh -35%, L3MBTL1 inh -6%, Sfp inh inconclusive, BAZ2B block 2% and HP1b binding inh 12%.
`CC(C)OC(=O)C(C(=O)C(F)(F)F)c1cc(NS(=O)(=O)c2ccc3ccccc3c2)c2ccccc2c1O` (stereo not given) gave G9a block 32µM*, JMJD2A Tudor inh 35µM*, L3MBTL1 inh -12%, Sfp inh 56µM*, BAZ2B block -36% and HP1b binding inh inconclusive.
For CN(C)CCCCCCN(C)C the results were G9a block 10%[12.7 µM] and Sfp inh 12%.
Screening COc1ccc(C(=O)CSc2nnc(C3CCCCC3)n2N)c(OC)c1 returned G9a block -7%[12.7 µM], JMJD2A Tudor inh -22%, L3MBTL1 inh inconclusive, Sfp inh -3%, BAZ2B block -4% and HP1b binding inh 28%.
CCOc1ccc2oc(C(=O)N(C)CC(=O)Nc3ccc(OCC)c(OCC)c3)c(C)c2c1 was read as G9a block 56µM*, JMJD2A Tudor inh -24%, L3MBTL1 inh -4%, BAZ2B block -34% and HP1b binding inh -6%.
Screening Cc1csc(NC(=O)c2cnc3ccccc3n2)n1 returned G9a block 45µM*, JMJD2A Tudor inh -34%, Sfp inh -15%, BAZ2B block -25% and HP1b binding inh -25%.
For O=C(/C=C/c1ccc([N+](=O)[O-])s1)N1CCCCC1 the results were G9a block -6%, JMJD2A Tudor inh -22%, L3MBTL1 inh -16%, Sfp inh 8%, BAZ2B block -33% and HP1b binding inh 18%.
C/C(=N\NC(=S)Nc1ccccc1)C1Cc2ccccc2C(=O)O1 (stereo not given) was read as JMJD2A Tudor inh -34%, Sfp inh 22µM*, BAZ2B block inconclusive and HP1b binding inh -5%.
`COc1ccc(O[C@H]2C=C[C@@H](c3ccccc3)O[C@@H]2COC(=O)CC/C(C)=N/O[C@@H](C)c2cn([C@H](CO)Cc3ccccc3)nn2)cc1` gave G9a block 79µM*, L3MBTL1 inh -3%, Sfp inh 9% and BAZ2B block inconclusive.
Screening COc1ccc(C2=NC(CO)(CO)CO2)cc1 returned G9a block -8%, JMJD2A Tudor inh -3%, L3MBTL1 inh 10%, Sfp inh -2%, BAZ2B block -17% and HP1b binding inh 48%.
For COc1ccc(S(=O)(=O)N2CCN(Cc3cc(OC)c(OC)c(OC)c3)CC2)cc1 the results were JMJD2A Tudor inh 3.2µM*, L3MBTL1 inh 45%, Sfp inh -28%, BAZ2B block inconclusive and HP1b binding inh inconclusive.
Screening COc1cc2c(cc1OC)C(C(=O)Nc1cccc(C)n1)C(c1cccnc1)N(C)C2=O (stereo not given) returned G9a block 43%[12.7 µM], JMJD2A Tudor inh -9%, L3MBTL1 inh -2%, Sfp inh 11%, BAZ2B block 10% and HP1b binding inh 37%.
For CCn1c(-c2sc(-c3ccccc3)nc2C)n[nH]c1=S the results were G9a block -128%[59 µM], JMJD2A Tudor inh 18µM*, L3MBTL1 inh 10%, Sfp inh -20%, BAZ2B block -8% and HP1b binding inh -6%.
`COc1ccc(Cn2ccnc2SCC(=O)NCc2ccccc2)cc1` gave G9a block 2%[59 µM], JMJD2A Tudor inh -18%, BAZ2B block -11% and HP1b binding inh 9%[57 µM].
Screening CC(=O)Nc1ccc(NCc2cccs2)cc1 returned JMJD2A Tudor inh -19%, L3MBTL1 inh 36%, Sfp inh 3%, BAZ2B block -11% and HP1b binding inh 23%.
Screening CC(=O)c1c(C)[nH]c(-c2ccccc2)nc1=S returned G9a block 3.5µM*, JMJD2A Tudor inh -3%, L3MBTL1 inh -4%, Sfp inh -21%, BAZ2B block -36% and HP1b binding inh 43%.
`O=C(NCc1ccccc1)c1nc[nH]c1C(=O)NCc1ccccc1` gave G9a block 50µM*, JMJD2A Tudor inh -10%, L3MBTL1 inh -12%, Sfp inh -2%, BAZ2B block inconclusive and HP1b binding inh 47%.
